SMILES strings stand for the structures. “And” between values parts separate entries of the source, which are not always exact repeats. Equal entries are not always repeated. The panel holds about 83,000 compounds, 20% with a hit somewhere; the sample as a whole holds those more often.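 Values shown are percent growth following 48 h exposure of cells in 96-well plates to a single concentration of compound; below 10 was considered active.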 Unmarked numbers belong to inactive results.

The assay has as its system HCT-15 colon. The experiment in a line: NCI-60 one-dose screen, 48 h (100 = growth as untreated, 0 = no growth, -100 = all killed). The conditions noted are these: 10 µM unless noted. The method, then: Growth inhibition of the HCT-15 human tumor cell line is measured as a screen for anti-cancer activity. Cells are grown in 96 well plates and exposed to the test compound for 48 hours. Compounds are tested at a single concentration, which is 10^-5 M for most compounds. The reported endpoint is percent growth (GI% or GIPRCNT), where numbers from 0 - 100% represent growth inhibition, and numbers from -100% - 0 represent cell death. For example, a value of 40 represents 60% growth inhibition. A value of 0 means no net growth occurred over the course of the experiment. A value of -40 indicates 40% of cells at the beginning of the experiment died by the end of the experiment. A value of -100 means all cells are dead at the end of the experiment.
NCI-60 Human Tumor Cell Lines Screen was performed using the standard one-dose NCI protocol, which is described in more detail at https://dtp.cancer.gov/discovery_development/nci-60/default.htm.
Compounds with GIPRCNT values below 10 were considered active. Activity score was based on GIPRCNT using the following formula: […]
Score is 0 for GIPRCNT values of 100 or above, 50 for GIPRCNT values of 0, and 100 for GIPRCNT values of -100.
Take `O=c1[nH]c(=O)n(C2OC(CO)C(O)C2O)cc1I` (stereo not given): the growth was 114% and 107%. Then `COc1ccccc1OCC(O)CO` (stereo not given), with 95.1% and 105%; and `O=C1Cc2ccccc2C(=O)N1`, with 99.2%; and `COc1ccc(C(=O)C(O)c2ccc(OC)cc2)cc1` (stereo not given), with 110% and 107%.

For the compound `CCN(CC)CCO/N=C1\CC(c2ccc(OC)c(OC)c2)Oc2ccccc21` (stereo not given), the growth is 88.6%. Then `S=c1nn[nH]n1C1CCCCC1`, with 115%; and `O=S(=O)(O)c1ccc2cc(O)ccc2c1`, with 112%.

For `S=c1ccc2ccccc2[nH]1`, the growth is 102% and 113%. The figure for `Cc1cc(-c2ccc(N=Nc3c(C)nn(-c4ccc(S(=O)(=O)O)cc4)c3O)c(C)c2)ccc1N=Nc1ccc(O)c(C(=O)O)c1` is 97.9%; for `CC(CN(C)C)CN1c2ccccc2Sc2ccccc21` (stereo not given) it is 84.8% and 89.2% and 84.7%; for `CC(=O)Nc1cscc1NC(C)=O` it is 106%. The figure for `COC(=O)c1nc(=S)[nH]c(C(=O)OC)c1C(=O)c1ccc(OC)cc1` is 100%. The figure for `COc1ccc(/C=C/C(=O)O)cc1OC` is 106% and 103%.

Take `CCCCCc1cc[n+](CC(=O)c2ccccc2)cc1`: the growth is 99.4% and 103%. Then `CN(C)C(=S)N(C)C`, with 102%; and `CN(C=O)c1ccccc1`, with 95.1%.

As to `O=[N+]([O-])c1cccc2ccc(N/N=C/c3ccccc3O)nc12`, the growth was 93.6% and 98%. The figure for `Oc1ccc(O)c(-c2ccccc2)c1` is 22.8%; for `CCN(CC)CCNC(=O)c1ccc(NCN2C(=O)NC(c3ccccc3)(c3ccccc3)C2=O)cc1` it is 113% and 105%.

With `Cc1c(Cl)cc(Cl)c(N)c1Cl`, the growth is 104%. Then `C/C(=C\c1ccccc1)C(O)C(=O)c1nc2ccc([N+](=O)[O-])cc2[nH]c1=O` (stereo not given), with 100%. Take `Cc1cnc(N)s1`: the growth was 105%. Then `O=[N+]([O-])c1ccc(N/N=C/C2CCCCCC2)c([N+](=O)[O-])c1`, with 89.1%; and `COc1ccc(CCl)c(C)c1OC`, with 106%; and `CCCC(=O)Oc1ccc(CC)cc1`, with 99.5%. The figure for `COc1ccc(COC=O)cc1` is 107%; for `CCCC(=O)OCC(COC(=O)CCC)OC(=O)CCC` it is 106%; for `CCOC(=O)NC(N)=O` it is 105% and 98%. The figure for `O=COCCCc1ccccc1` is 107%. For the compound `Cc1nc2c(=O)[nH]c(=S)[nH]c2[nH]c1=O`, the growth was 105% and 104%. Then `COC(=O)c1ccccc1Cl`, with 100%; and `CC1=CC(=O)c2cccc(NC3=NCCO3)c21`, with 102%; and `CC(=O)Nc1ccc2oc(=O)ccc2c1`, with 107%. The figure for `N#Cc1ccc(/C=C/C(=O)c2ccccc2)cc1` is 49.6% and 82.3%. Then `Cc1ccc(NC(=S)N/C=C(\c2ccccc2)S(=O)Cc2ccccc2)c(C)c1` (stereo not given), with 103%.

On to `O=C(Nc1ccccc1)OCC(CN1CCCCC1)OC(=O)Nc1ccccc1` (stereo not given), for which the growth was 84.9% and 99.5%.

Take `c1ccc2c[n+](Cc3ccc4ccccc4n3)ccc2c1`: the growth was 106%.

Turning to `O=C(O)c1cccc(Br)c1`, the growth is 108% and 102%. Regarding `CCN(C)c1ccccc1`, the growth was 101%.

As for `COC(=O)c1nc(=S)[nH]c(C(=O)OC)c1C(=O)c1ccccc1`, the growth is 103%.

The values are drawn from PubChem BioAssay (NCI).
